# Reference: PubChem BioAssay (NCATS)
# Results filed as inconclusive are left out. Unmarked numbers belong to inactive results. Calls of active or inactive are those of the source. Calls follow the shape of the dose curve; as a rule, active = well fitted curve in the direction sought with a large enough effect; inconclusive = small, poorly fitted or top-dose-only effect, or another doubt; inactive = no such curve, though single readings can be large; an effect the other way counts as inactive or inconclusive.
# What was measured:
# [1] = Quantitative highthroughput screen to assess conditional lethalithy of P12 Ichikawa cells grown in Human Plasma-Like Medium with dialyzed fetal bovine serum (HPLM+ds) (AID 1963879); conditions: Potency: viability; also: nearly all actives have a fitted effect of over 35% in size; also: potency is read from the fitted curve at half-maximal effect; as to viability: series mostly up to about 46 µM
# In short: (§1)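 Each medium arm—HPLM with 10% dialyzed FBS, or RPMI1640 with 5 mM glucose and 10% untreated or dialyzed FBS—was screened against an 11-point, 3-fold compound titration for 48 h at 37 °C, with CellTiter-Glo luminescence as endpoint.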
# [2] = Quantitative highthroughput screen to assess conditional lethalithy of NOMO1 cells grown in Human Plasma-Like Medium with dialyzed fetal bovine serum (HPLM+ds) (AID 1963878); also: nearly all actives have a fitted effect of over 35% in size; also: potency is read from the fitted curve at half-maximal effect;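 as to viability: 100% = DMSO wells and 0% = empty wells on each plate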
# In short: as §1
# [3] = Quantitative highthroughput screen to assess conditional lethalithy of P12 Ichikawa cells grown in RPMI1640 with dialyzed fetal bovine serum (RPMI+ds) (AID 1963880); conditions: Potency: P12-Ichikawa viability; also: nearly all actives have a fitted effect of over 35% in size; also: potency is read from the fitted curve at half-maximal effect;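 as to viability: 100% = DMSO wells and 0% = empty wells on each plate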
# In short: as §1
# [4] = Quantitative highthroughput screen to assess conditional lethalithy of P12 Ichikawa cells grown in RPMI1640 with untreated serum (RPMI+s) (AID 1963881); conditions: Potency: viability; also: nearly all actives have a fitted effect of over 35% in size; also: potency is read from the fitted curve at half-maximal effect;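 as to viability: series mostly up to about 46 µM; 100% = DMSO wells and 0% = empty wells without cells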
# In short: as §1
# [5] = Quantitative highthroughput screen to assess conditional lethalithy of SEM cells grown in Human Plasma-Like Medium with dialyzed fetal bovine serum (HPLM+ds) (AID 1963882); also: nearly all actives have a fitted effect of over 35% in size; also: potency is read from the fitted curve at half-maximal effect; as to viability: series mostly up to about 46 µM
# In short: as §1
# [6] = Quantitative highthroughput screen to assess conditional lethalithy of SEM cells grown in RPMI1640 with unreated serum (RPMI+s) (AID 1963883); also: nearly all actives have a fitted effect of over 35% in size; also: potency is read from the fitted curve at half-maximal effect;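 as to viability: 100% = DMSO wells and 0% = empty wells without cells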
# In short: as §1
# [7] = Quantitative highthroughput screen to assess conditional lethalithy of SEM cells grown in RPMI1640 with dialyzed fetal bovine serum (RPMI+ds) (AID 1963884); also: nearly all actives have a fitted effect of over 35% in size; also: potency is read from the fitted curve at half-maximal effect;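 as to viability: series mostly up to about 46 µM; 100% = DMSO control wells and 0% = empty wells without cells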
# In short: as §1
# [8] = Cellular viability qHTS for adrenocortical cancer (ACC) cell line SW-13 (AID 1963989); conditions: SW-13 ACC cells viability, CellTiter-Glo, 48 h; activity (max response): active compounds read low;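 also: cells grown in serum-free medium with ITS supplement; % is scaled to controls: 0 for no effect and ±100 for the full control effect; nearly all actives have a fitted effect of over 65% in size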
# In short: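 IC50 and maximal-response values come from four-parameter logistic fits of titration data. SW-13 cells in serum-free medium received compounds (up to 46 uM final) for 48 h before CellTiter-Glo luminescence.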
# [9] = Cellular viability qHTS for adrenocortical cancer (ACC) cell line NCI-H295R (AID 1963990);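 also: 0% = DMSO only wells and -100% = full killing with cytotoxic reference compound; nearly all actives have a fitted effect of over 60% in size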
# In short: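 Adrenocortical carcinoma cells, suspended at 300 000 cells/mL in serum-free DMEM plus ITS, rested overnight before pin transfer of compound. After two days' incubation, ATP-dependent luminescence was recorded and curve-fitted.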
# [10] = Quantitative highthroughput screen to assess conditional lethalithy of NOMO1 cells grown in RPMI1640 with dialyzed fetal bovine serum (RPMI+ds) (AID 1963877); also: potency is read from the fitted curve at half-maximal effect; nearly all actives have a fitted effect of over 30% in size
# In short: as §1
smiles,measurement,setting,value
Cc1nnc(C(C)C)n1C1C[C@H]2CC[C@@H](C1)N2CC[C@H](NC(=O)C1CCC(F)(F)CC1)c1ccccc1 (stereo not given in full),Potency,[1],16.6 µM (active)
O=c1ccn([C@@H]2O[C@H](CO)[C@H](O)[C@@H]2F)c(=O)[nH]1,Potency,[2],inactive
same,Potency,[1],inactive
same,Potency,[3],inactive
same,Potency,[4],inactive
same,Potency,[5],inactive
same,Potency,[6],inactive
same,Potency,[7],inactive
same,activity (max response),[8],-7.29%
same,Potency,[9],inactive
C[C@]12C=CC(=O)C=C1CC[C@@H]1[C@@H]2[C@@H](O)C[C@@]2(C)[C@@H]1CC[C@]2(O)C(=O)CO,Potency,[1],16.6 µM (active)
same,Potency,[3],7.43 µM (active)
same,Potency,[4],6.62 µM (active)
same,Potency,[5],6.62 µM (active)
CC1(C)C(=O)N(CCN2CCC(C(=O)c3ccc(F)cc3)CC2)c2ccccc21,Potency,[10],18.7 µM (active)
same,Potency,[1],inactive
same,Potency,[5],inactive
same,Potency,[6],inactive
same,Potency,[7],inactive
CN(C)C(=N)N=C(N)N,Potency,[1],26.4 µM (active)
Oc1ccc(C=Cc2cc(O)cc(O)c2)cc1,Potency,[2],14.8 µM (active)
same,Potency,[6],11.8 µM (active)
same,Potency,[7],20.9 µM (active)
CCCCCCCCOc1ccccc1C(=O)Nc1ccc(C(=O)OCC[N+](C)(CC)CC)cc1,Potency,[1],inactive
CC(=O)NCC(=O)N1[C@H]2CC[C@H]1c1cc(Nc3ncc(C(F)(F)F)c(NC4CCC4)n3)ccc12,Potency,[2],0.296 µM (active)
same,Potency,[1],0.132 µM (active)
same,Potency,[4],0.132 µM (active)
same,Potency,[5],0.118 µM (active)
same,Potency,[6],0.105 µM (active)
CO[C@H]1C[C@@H]2CC[C@@H](C)[C@@](O)(O2)C(=O)C(=O)N2CCCC[C@@H]2C(=O)O[C@H]([C@H](C)C[C@@H]2CC[C@H](OC(=O)C(C)(CO)CO)[C@H](OC)C2)CC(=O)[C@H](C)C=C(C)[C@@H](O)[C@@H](OC)C(=O)[C@H](C)C[C@H](C)C=CC=CC=C1C,Potency,[1],6.62 µM (active)
